Reference: PubChem BioAssay AID1851 (National Center for Advancing Translational Sciences (NCATS), 2009)
Out of some 16,000 compounds screened, about 5,700 (36%) were called active. About 24% were inconclusive and are not listed. Calls follow the shape of the dose curve; as a rule, active = well fitted curve in the direction sought with a large enough effect; inconclusive = small, poorly fitted or top-dose-only effect, or effect the other way; inactive = no such curve, though single readings can be large or run the other way. The list shows a part of the results.
% is scaled to controls: 0 for no effect and ±100 for the full control effect.

Each compound was assayed against Cytochrome P450 1A2 (Homo sapiens) (UniProt P05177) (assay: Cytochrome panel assay with activity outcomes). Conditions: recombinant CYP, pro-luciferin dealkylation, luminescence, p450-cyp1a2; series mostly up to 57.1 µM.
Cytochrome P450 1A2 (Homo sapiens), sequence (P05177 whole entry, looked up): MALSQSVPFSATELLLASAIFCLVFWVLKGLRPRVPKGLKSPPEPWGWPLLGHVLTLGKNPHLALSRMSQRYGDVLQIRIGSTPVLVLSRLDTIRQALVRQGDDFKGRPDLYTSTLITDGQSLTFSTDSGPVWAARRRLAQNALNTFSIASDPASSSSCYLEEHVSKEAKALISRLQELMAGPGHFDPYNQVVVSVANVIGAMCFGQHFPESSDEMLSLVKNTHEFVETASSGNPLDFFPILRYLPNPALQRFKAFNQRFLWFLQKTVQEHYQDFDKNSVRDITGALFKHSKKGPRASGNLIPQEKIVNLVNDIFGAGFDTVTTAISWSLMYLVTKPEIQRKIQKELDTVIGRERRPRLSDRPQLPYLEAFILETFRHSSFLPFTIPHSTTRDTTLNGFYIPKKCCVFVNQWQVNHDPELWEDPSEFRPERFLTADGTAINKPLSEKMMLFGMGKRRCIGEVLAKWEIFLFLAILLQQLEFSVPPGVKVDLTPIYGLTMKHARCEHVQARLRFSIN
`COC(=O)N1CCN(C(=O)Cc2ccc(Cl)c(Cl)c2)[C@H](CN2CCCC2)C1` was tested, and the AC50 was “inactive”.
For `Clc1cncc(N2CCNCC2)n1`, the AC50 was 2 µM (active).
For `c1ccc(CN2CCC3(CCNCC3)CC2)cc1`, the AC50 was “inactive”.
`CCCCc1ccc(C(=O)O)nc1` was tested, and the AC50 was “inactive”.
For `C=C[C@@H]1CN2CC[C@H]1C[C@H]2[C@H](O)c1ccnc2ccccc12`, the activity, negative = inhibition was -18.2% [at 11.4 µM] (inactive).
For `CN1C(=O)C(=Cc2ccccc2Oc2ccc(Cl)c(F)c2)C(=O)N(C)C1=O`, the AC50 was 22.4 µM (active).
For `C[n+]1c(/C=C\c2ccc(O)c3ncccc23)[se]c2ccccc21`, the activity, negative = inhibition was -22.7% [at 2.29 µM] (inactive).
In the case of `CCOCCN1CCC(OC(C)=O)C(C)C1` (stereo not drawn), the AC50 is reported as “inactive”.
`CCN1C[C@@]2(COC)[C@H]3[C@@H](OC)[C@H]4C1[C@@]3([C@H](OC)C[C@@H]2O)[C@H]1C[C@@]2(O)[C@@H](OC(=O)c3ccccc3)[C@@H]1[C@@]4(OC(C)=O)[C@H](O)[C@@H]2OC` was tested, and the activity, negative = inhibition was -4.7% [at 25.6 µM] (inactive).
`N[C@H](Cc1ccc2oc3cc(=O)c4ccccc4c-3nc2c1)C(=O)O` was tested, and the AC50 was 1.26 µM (active).
In the case of `O=C(O)C[C@H]1NCc2cc3ccccc3nc21`, the activity, negative = inhibition is reported as -4.93% [at 2.29 µM] (inactive).
With `CCCN1CCC[C@@H]2Cc3nc(N)ncc3C[C@H]21` the AC50 was “inactive”.
`COc1ccc(-n2nc(C(F)(F)F)cc2-c2ccc(Cl)cc2)cc1` was tested, and the AC50 was 0.501 µM (active).
For `CCN(CC)C1=NC(=[N+](CC)CC)c2ccccc21`, the AC50 was 15.8 µM (active).
For `CC[C@H]1CN2CC[C@@H]1C[C@H]2[C@@H](O)c1ccnc2ccc(OC)cc12`, the activity, negative = inhibition was -5.06% [at 25.6 µM] (inactive).
In the case of `Cc1ccccc1OCCN=Cc1c(O)n(C)c(=O)n(C)c1=O`, the AC50 is reported as 12.6 µM (active).
In the case of `CC(O)(CS(=O)(=O)c1cccc(C(F)(F)F)c1)C(=O)Nc1cccc(C(F)(F)F)c1` (stereo not drawn), the AC50 is reported as “inactive”.
For `COc1cc2c(cc1OC)[C@H](C)NCC2`, the AC50 was “inactive”.
For `CN[C@H](Cc1ccccc1)c1cccc(OC)c1O`, the activity, negative = inhibition was -11.6% [at 11.4 µM] (inactive).
`C[C@H]1C(=O)O[C@@H]2CCN3CC=C(COC(=O)[C@@](C)(O)[C@@]1(C)O)[C@H]23` was tested, and the AC50 was “inactive”.
`c1cc2cc(c1)C[n+]1ccc(c3ccccc31)NCc1ccc(cc1)CNc1cc[n+](c3ccccc13)C2` was tested, and the AC50 was “inactive”.
`CNC(=S)NC1CC2CCCC(C1)N2CC(C)C` (stereo not drawn) was tested, and the AC50 was “inactive”.
`NC[C@@H](CC(=O)O)c1ccc(Cl)cc1` was tested, and the AC50 was “inactive”.
For `CCCCC1(CCCC)C(=O)NC(=Nc2cccc(C)c2)NC1=O`, the AC50 was “inactive”.
With `CC1=C(O)C(=O)[C@H]2O[C@@H]2C1=O` the AC50 was “inactive”.
In the case of `CS(=N)(=O)CC[C@H](N)P(=O)(O)O` (stereo partly drawn), the activity, negative = inhibition is reported as -13.9% [at 11.4 µM] (inactive).
In the case of `COCCCNC(=S)NC1CC2CCCC(C1)N2Cc1cccs1` (stereo not drawn), the AC50 is reported as “inactive”.
For `NC[C@@H](Cc1ccccc1)P(=O)(O)O`, the activity, negative = inhibition was -9.3% [at 11.4 µM] (inactive).
With `CC[C@@H]1[C@@H]2C[C@H]3[C@H]4N(C)c5ccccc5[C@@]45C[C@@H]([C@@H]2[C@@H]5O)N3[C@H]1O` the AC50 was “inactive”.
With `N=C1c2ccccc2CN1NC(=O)c1ccc(Cl)cc1` the AC50 was “inactive”.
With `C[C@@H](Cc1ccc(OCC(=O)O)cc1)NC[C@H](O)c1cccc(Cl)c1` the AC50 was “inactive”.
In the case of `COc1ccc2c(c[n+](C)c3c4cc5c(cc4ccc23)OCO5)c1OC`, the AC50 is reported as 10 µM (active).
With `C[N+]1(C)CCc2cc3c(cc2[C@@H]1[C@@H]1OC(=O)c2c1ccc1c2OCO1)OCO3` the AC50 was “inactive”.
With `C/C=C1\C[N@@+]2(C)CC[C@@]34C(=C(C=O)[C@H]1C[C@H]32)Nc1ccccc14` the AC50 was “inactive”.
For `Oc1ccc2[nH]cc(CCCCN3CC=C(c4ccccc4)CC3)c2c1`, the AC50 was 31.6 µM (active).
`CC(C)C(=O)Nc1ccc([N+](=O)[O-])c(C(F)(F)F)c1` was tested, and the AC50 was 0.316 µM (active).
In the case of `COC1(CS(=O)c2ccccc2)CCN(CCc2c[nH]c3ccc(F)cc23)CC1` (stereo not drawn), the AC50 is reported as “inactive”.
`COc1cc([C@@H](O)CN)ccc1O` was tested, and the AC50 was “inactive”.
In the case of `CCCCN1C(=O)C(C2c3ccccc3C(=O)N2Cc2ccccc2)C(=O)NC1=S` (stereo not drawn), the AC50 is reported as 12.6 µM (active).
`c1cc(CN2CC3(CCNCC3)C2)ccn1` was tested, and the AC50 was “inactive”.
In the case of `C[N+](C)(C)CCCCCCCCCC[N+](C)(C)C`, the AC50 is reported as “inactive”.
With `COc1cc(CN2CCN(C(=O)COc3ccccc3)CC2)cc(OC)c1OC` the AC50 was “inactive”.
For `COc1cc([C@H]2c3cc4c(cc3[C@@H](O)[C@@H]3COC(=O)[C@H]23)OCO4)cc(OC)c1OC`, the AC50 was “inactive”.
`CCCCn1c(O)c(C(CC)=Nc2ccc(OC)cc2OC)c(=O)[nH]c1=O` was tested, and the AC50 was 12.6 µM (active).
`C[C@]12N[C@@H](Cc3ccccc31)c1ccccc12` was tested, and the AC50 was “inactive”.
For `O=C1NC(=O)N(CCNc2ncc(C(F)(F)F)cc2Cl)C(=O)C1/C=N/OCc1c(F)cccc1Cl` (stereo not drawn), the AC50 was “inactive”.
With `C/C(O)=C(/C#N)C(=O)Nc1cc(Br)ccc1Br` the AC50 was 2.51 µM (active).
In the case of `C[C@@H]1O[C@H](O[C@@H]2C=C3CC[C@H]4[C@@H](CC[C@]5(C)[C@@H](c6ccc(=O)oc6)CC[C@]45O)[C@@]3(C)CC2)[C@@H](O)[C@H](O)[C@@H]1O`, the AC50 is reported as “inactive”.
In the case of `C[N+]12CCC(CC1)[C@@H](OC(=O)C(O)(c1ccccc1)c1ccccc1)C2`, the activity, negative = inhibition is reported as 1.75% [at 25.6 µM] (inactive).
For `O=C(O)CP(=O)(O)c1ccc(Cl)cc1`, the AC50 was “inactive”.
`N[C@@H]1C[C@H]1c1ccccc1` was tested, and the AC50 was 15.8 µM (active).
In the case of `CCCCc1ccc(-c2nc(NC(=O)C3C4CCC(O4)C3C(=O)O)sc2C)cc1` (stereo not drawn), the AC50 is reported as 15.8 µM (active).
`O=C(O)[C@H]1CCN1` was tested, and the AC50 was “inactive”.
For `CC[C@H](CO)NC(=O)[C@@H]1C=C2c3cccc4c3c(cn4C)C[C@@H]2N(C)C1`, the AC50 was “inactive”.
In the case of `C#CCN(C)[C@H](C)Cc1ccccc1`, the AC50 is reported as 12.6 µM (active).
With `CN1C(=O)C(C2c3ccccc3C(=O)N2Cc2ccc([N+](=O)[O-])cc2)C(=O)N(C)C1=O` (stereo not drawn) the AC50 was “inactive”.
With `C[N+]1(C)C2CC(OC(=O)C(CO)c3ccccc3)CC1[C@@H]1O[C@H]21` (stereo partly drawn) the AC50 was “inactive”.
For `N[C@H](Cn1ccc(=O)[nH]c1=O)C(=O)O`, the AC50 was “inactive”.
For `Cc1cc2c(C(F)(F)F)cc(=O)oc2c2c1NCCC2`, the AC50 was 0.1 µM (active).
In the case of `COCCCN1Cc2ccccc2C1=N`, the AC50 is reported as “inactive”.
`C=CCN1CC[C@@]23c4c5ccc(O)c4O[C@H]2/C(=N\N=C2/CC[C@@]4(O)[C@H]6Cc7ccc(O)c8c7[C@@]4(CCN6CC=C)[C@@H]2O8)CC[C@]3(O)[C@@H]1C5` was tested, and the AC50 was “inactive”.
For `C=CCN1CCC2(C)c3cc(O)ccc3C[C@H]1[C@H]2C`, the AC50 was “inactive”.
In the case of `Nc1ccc(CCN2CCN(c3cccc(C(F)(F)F)c3)CC2)cc1`, the AC50 is reported as 10 µM (active).
In the case of `CN1C2C=C3C(C#N)=C(N)C(C#N)(C#N)[C@H](c4c(F)cccc4F)[C@H]3C1CC2` (stereo partly drawn), the AC50 is reported as “inactive”.
`NC(=O)c1ncn([C@H]2O[C@@H](CO)[C@@H](O)[C@@H]2O)n1` was tested, and the AC50 was “inactive”.
In the case of `c1cnc(N2CCC3(CCNCC3)CC2)nc1`, the AC50 is reported as “inactive”.
With `C[C@H]1CN(C2CCC(C#N)(c3ccc(F)cc3)CC2)CC[C@@]1(C(=O)O)c1ccccc1` (stereo partly drawn) the activity, negative = inhibition was -0.959% [at 25.6 µM] (inactive).
With `CN(C)C(=O)Oc1cccc([N+](C)(C)C)c1` the AC50 was “inactive”.
For `C[C@@]12CC[C@@H]3[C@H](CCC4=CC(=O)CC[C@]43C)[C@@H]1CC[C@@H]2C(=O)COS(=O)(=O)c1ccc(Br)cc1`, the activity, negative = inhibition was -3.63% [at 11.4 µM] (inactive).
In the case of `CN1CCC2(CC1)CCN(C(=O)Oc1ccccc1)CC2`, the AC50 is reported as “inactive”.
With `CCN1C[C@@]2(COC)CC[C@H](OC)[C@]34[C@@H]1[C@]1(OCO[C@@]15C[C@@H](OC)C1C[C@H]3[C@H]5[C@@H]1OC)[C@H](O)[C@@H]24` the AC50 was “inactive”.
For `CS(=N)(=O)CC[C@@H](N)C(=O)O` (stereo partly drawn), the AC50 was “inactive”.
In the case of `COC(=O)C1=CCCN(C)C1`, the AC50 is reported as “inactive”.
`N=C(N)n1cc(/C=N\N=C(N)N)cn1` was tested, and the activity, negative = inhibition was 7.8% [at 2.29 µM] (inactive).
For `CC(=O)O[C@H]1C[C@@H](O[C@@H]2[C@H](C)O[C@H](O[C@@H]3[C@H](C)O[C@H](O[C@@H]4CC[C@@]5(C)[C@@H](CC[C@]6(C)[C@]5(C)C[C@H](O)[C@]5(C)[C@@H](C7=CC(=O)OC7)CC[C@@]56O)C4)C[C@@H]3O)C[C@@H]2O)O[C@@H](C)[C@H]1O[C@H]1O[C@@H](CO)[C@@H](O)[C@@H](O)[C@@H]1O`, the AC50 was “inactive”.
`CP(=O)(O)C1=CCNCC1` was tested, and the AC50 was “inactive”.
For `O=c1c(O)c(-c2cc(O)c(O)c(O)c2)oc2cc(O)cc(O)c12`, the AC50 was 2 µM (active).
With `C[C@]12CC[C@H](O)C[C@@H]1CC[C@H]1[C@H]2CC[C@]2(C)C(=O)CC[C@@H]12` the AC50 was “inactive”.
In the case of `O=C(c1cc2cc3ccc(Cl)cc3nc2o1)N1CCC2(CC1)OCCO2`, the AC50 is reported as 6.31 µM (active).
With `c1ccc(CN2CC[C@@]3(CCCNC3)C2)cc1` the AC50 was “inactive”.
`Cc1ccc(N(C)C(=O)Oc2cccc3ccc(C)nc23)cc1` was tested, and the AC50 was 12.6 µM (active).
With `Nc1ccncc1` the AC50 was “inactive”.
In the case of `NCC1(CC(=O)O)CCCCC1`, the AC50 is reported as “inactive”.
For `C[C@H](Br)CN(C[C@H](C)Br)c1ccc2c(c1)Cc1ccccc1-2`, the AC50 was 3.16 µM (active).
For `c1ccc(CCCCN2CCC(c3ccccc3)CC2)cc1`, the AC50 was 15.8 µM (active).
With `COc1ccc2[nH]cc(CCN(C)C)c2c1` the AC50 was 15.8 µM (active).
In the case of `CC(=O)N[C@@H]1CCSC1=O`, the activity, negative = inhibition is reported as -5.47% [at 25.6 µM] (inactive).
For `CCNC(=O)[C@@H]1O[C@@H](n2cnc3c(N)ncnc32)[C@@H](O)[C@H]1O`, the AC50 was “inactive”.
For `C[N+](C)(C)CCCCCC[N+](C)(C)C`, the AC50 was “inactive”.
For `CCN1C[C@]2(COC)CC[C@H](O)[C@@]34[C@@H]5C[C@H]6[C@@H](OC)[C@H]5[C@](O)(C[C@@H]6OC)[C@@](O)([C@@H](OC)[C@H]23)[C@@H]14`, the activity, negative = inhibition was 0.799% [at 25.6 µM] (inactive).
With `O=C(O)[C@H]1[O][Sb][O][C@@H](C(=O)O)C1O` (stereo partly drawn) the activity, negative = inhibition was -15% [at 2.29 µM] (inactive).
With `N#Cc1ccc(CN2CCC3(CC2)CCN(C(=O)Oc2ccccc2)CC3)cc1` the AC50 was “inactive”.
In the case of `O=C(Cc1ccc(Cl)c(Cl)c1)N1CCCC[C@H]1CN1CCCC1`, the AC50 is reported as “inactive”.
With `Cc1c2ccncc2c(C)c2c1[nH]c1ccccc12` the AC50 was 0.02 µM (active).
For `COc1ccc2[nH]c(C(=O)c3ccccc3)cc2c1`, the AC50 was 0.1 µM (active).
`COC(=O)c1[nH]c2ccc(Br)cc2c1NC(=O)Oc1ccccc1` was tested, and the AC50 was 0.0631 µM (active).
`CC(=O)O[C@@H]1CN2CCC1CC2` was tested, and the AC50 was “inactive”.
In the case of `NC[C@@H](O)CSP(=O)(O)O`, the activity, negative = inhibition is reported as -2.54% [at 11.4 µM] (inactive).
